# Results filed as inconclusive are left out. Entries that show only a call come without a potency. Calls of active or inactive are those of the source. Unless noted, the call rests on the fitted dose curve; in most records, active means well fitted curve in the direction sought with a large enough effect; inconclusive means small, poorly fitted or top-dose-only effect, or another doubt; inactive means no such curve, though single readings can be large; an effect the other way counts as inactive or inconclusive.
# Tests used:
# [1] = NS1 protein of Zika virus - qHTS assay to identify small molecule inhibitors in human HEK 293 cells (AID 1347053); further: nearly all actives have a fitted effect of over 55% in size; further: potency means the concentration at half of the fitted maximal effect
# In short: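 HEK 293 cells pretreated with compound for 1 h, then infected with ZIKV MR766 (MOI 0.5) for 24 h at 37 C. NS1 detected by TR-FRET with two anti-NS1 antibodies; normalized to uninfected (0%) and infected (100%) wells.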
# [2] = target: T1, Tyrosine-protein phosphatase non-receptor type substrate 1 (Homo sapiens) + Leukocyte surface antigen CD47 (Homo sapiens) (UniProt P78324+Q08722); assay: CD47-SIRPalpha protein protein interaction - LANCE assay qHTS validation (AID 1347057; active means well fitted curve in the direction sought with a large enough effect in the signal ratio, with a control signal flat, not every such curve was filed as active; the % refers to the signal ratio; further: series mostly up to about 38 µM)
# T1 sequence (P78324 whole entry, looked up): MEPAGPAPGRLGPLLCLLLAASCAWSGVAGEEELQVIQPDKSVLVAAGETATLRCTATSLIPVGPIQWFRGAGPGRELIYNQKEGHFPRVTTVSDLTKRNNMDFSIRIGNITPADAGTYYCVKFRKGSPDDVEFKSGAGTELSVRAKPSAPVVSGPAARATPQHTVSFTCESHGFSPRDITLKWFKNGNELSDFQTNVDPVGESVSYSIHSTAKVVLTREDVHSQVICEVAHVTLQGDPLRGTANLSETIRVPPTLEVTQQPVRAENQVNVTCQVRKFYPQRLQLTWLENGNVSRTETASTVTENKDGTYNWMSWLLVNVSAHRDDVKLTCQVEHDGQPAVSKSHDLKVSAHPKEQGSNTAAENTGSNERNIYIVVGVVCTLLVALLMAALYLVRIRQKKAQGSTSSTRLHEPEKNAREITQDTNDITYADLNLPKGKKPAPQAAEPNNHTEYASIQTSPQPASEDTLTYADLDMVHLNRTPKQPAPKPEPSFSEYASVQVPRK
# T1 sequence (Q08722 whole entry, looked up): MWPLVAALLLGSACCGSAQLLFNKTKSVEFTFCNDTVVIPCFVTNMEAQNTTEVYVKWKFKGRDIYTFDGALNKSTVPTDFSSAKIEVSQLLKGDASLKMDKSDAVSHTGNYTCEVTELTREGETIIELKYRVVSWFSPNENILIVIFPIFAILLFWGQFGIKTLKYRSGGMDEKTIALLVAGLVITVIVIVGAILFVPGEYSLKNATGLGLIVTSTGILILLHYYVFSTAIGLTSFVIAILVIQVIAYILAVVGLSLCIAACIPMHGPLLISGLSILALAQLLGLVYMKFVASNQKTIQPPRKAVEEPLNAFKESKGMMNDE
# In short: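 First, His-tagged CD47 and Eu-labelled anti-His antibody met the compound for 30 min; next, site-specifically biotinylated SIRPalpha was added for 30 min; finally streptavidin-APC was added before reading the TR-FRET ratio.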
# [3] = target: T1, Tyrosine-protein phosphatase non-receptor type substrate 1 (Homo sapiens) + Leukocyte surface antigen CD47 (Homo sapiens); assay: CD47-SIRPalpha protein protein interaction - HTRF assay qHTS validation (AID 1347058; active means well fitted curve in the direction sought with a large enough effect in the signal ratio, not every such curve was filed as active; the % refers to the signal ratio;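 further: recombinant soluble extracellular CD47 with His tag and biotinylated SIRPalpha domains; series mostly up to about 38 µM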)
# In short: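 TR-FRET read (Ch1/Ch2 ratio) of soluble extracellular CD47 and Avi-biotinylated SIRPalpha domains in PBS pH 7.4 with 0.05% IGEPAL; 7-point compound titration. Sequential 30 min room-temperature steps; non-biotinylated SIRPalpha as control inhibitor.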
# [4] = target: T1, Tyrosine-protein phosphatase non-receptor type substrate 1 (Homo sapiens) + Leukocyte surface antigen CD47 (Homo sapiens); assay: CD47-SIRPalpha protein protein interaction - Alpha assay qHTS validation (AID 1347059);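 further: bead proximity luminescence from CD47 binding SIRPalpha after compound preincubation with SIRPalpha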; further: potency means the concentration at half of the fitted maximal effect
# In short: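 Binding is measured by AlphaScreen proximity: Ni-NTA acceptor beads capture His-CD47, streptavidin donor beads capture biotin-SIRPalpha. Each of three additions (SIRPalpha with compound, CD47, beads) incubates 30 min at room temperature protected from light.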
# [5] = target: Parathyroid hormone/parathyroid hormone-related peptide receptor (Homo sapiens) (UniProt Q03431); assay: qHTS for PTHR1 Agonists: Optimization Screen against the NCGC LOPAC library (AID 1347079);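 further: GloSensor cAMP luminescence in HEK-293 GP2 cells expressing human PTHR1 with IBMX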; further: potency means the concentration at half of the fitted maximal effect
# Parathyroid hormone/parathyroid hormone-related peptide receptor (Homo sapiens), sequence (Q03431 whole entry, looked up): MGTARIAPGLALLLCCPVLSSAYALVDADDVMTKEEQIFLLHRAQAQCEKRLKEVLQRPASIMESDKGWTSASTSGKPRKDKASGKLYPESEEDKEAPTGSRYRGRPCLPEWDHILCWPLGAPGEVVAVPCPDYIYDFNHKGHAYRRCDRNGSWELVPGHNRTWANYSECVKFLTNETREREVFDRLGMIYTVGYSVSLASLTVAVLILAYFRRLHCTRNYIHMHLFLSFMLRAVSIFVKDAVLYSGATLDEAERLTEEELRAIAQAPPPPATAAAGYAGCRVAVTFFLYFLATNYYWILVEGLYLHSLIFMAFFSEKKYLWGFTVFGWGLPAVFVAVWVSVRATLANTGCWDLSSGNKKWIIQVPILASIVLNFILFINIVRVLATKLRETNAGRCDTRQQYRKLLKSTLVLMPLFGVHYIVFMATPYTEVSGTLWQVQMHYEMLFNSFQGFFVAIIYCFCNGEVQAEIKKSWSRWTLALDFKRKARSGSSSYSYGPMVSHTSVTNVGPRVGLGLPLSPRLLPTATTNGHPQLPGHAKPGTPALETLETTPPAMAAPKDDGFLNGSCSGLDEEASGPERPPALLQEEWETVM
# In short: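 Compounds were tested across a qHTS titration. PTHR1-expressing GP2 cells report cAMP rises via GloSensor luminescence after 1 hr compound exposure at 37C with IBMX present.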
# [6] = target: N-terminal Xaa-Pro-Lys N-methyltransferase 1 (Homo sapiens) (UniProt Q9BV86); assay: qHTS Assay for Inhibitors of N-terminal methyltransferase 1 (NTMT1): LOPAC validation of the NTMT1 SAHH-coupled ThioGlo3 Assay (AID 1347143);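 further: SAH from peptide methylation measured as thiol fluorescence via SAHH coupling and ThioGlo3; nearly all actives have a fitted effect of over 70% in size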; further: potency means the concentration at half of the fitted maximal effect
# N-terminal Xaa-Pro-Lys N-methyltransferase 1 (Homo sapiens), sequence (Q9BV86 whole entry, looked up): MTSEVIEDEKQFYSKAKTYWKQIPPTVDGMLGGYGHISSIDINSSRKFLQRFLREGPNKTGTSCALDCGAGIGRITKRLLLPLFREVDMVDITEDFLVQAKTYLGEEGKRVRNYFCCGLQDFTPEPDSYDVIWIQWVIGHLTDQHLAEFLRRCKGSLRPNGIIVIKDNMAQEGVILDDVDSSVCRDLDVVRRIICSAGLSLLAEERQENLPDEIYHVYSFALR
# In short: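 Inhibition of NTMT1 methylation of peptide SPKRIA is followed by converting SAH with SAHH and labelling the released thiol with ThioGlo3. Plates are read at 340/450nm before and 30 min after reagent addition, both at room temperature.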
# [7] = tested on: Zika virus NS2B-NS3 protease (unlinked); assay: Optimization of GU AMC qHTS for Zika virus inhibitors: Unlinked NS2B-NS3 protease assay (AID 1347151); further: nearly all actives have a fitted effect of over 80% in size; further: potency means the concentration at half of the fitted maximal effect
# In short: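 Fluorescence read-out (340 nm ex / 450 nm em) of AMC peptide cleavage, taken immediately and after 15 min at room temperature (~20% conversion). Enzyme was the unlinked NS2B–NS3 complex at 25 nM in Tris pH 8.0 buffer.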
# Furin (Homo sapiens) = Furin (Homo sapiens) (UniProt P09958); assay: Furin counterscreen qHTS for Zika virus inhibitors (AID 1347149);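 further: purified recombinant full-length human furin enzyme at 5 nM; fluorescence gain from furin cutting a BOC-RVRR-AMC peptide substrate over 15 min; top concentration of the series differs between compounds; nearly all actives have a fitted effect of over 70% in size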
# Furin (Homo sapiens), sequence (P09958 whole entry, looked up): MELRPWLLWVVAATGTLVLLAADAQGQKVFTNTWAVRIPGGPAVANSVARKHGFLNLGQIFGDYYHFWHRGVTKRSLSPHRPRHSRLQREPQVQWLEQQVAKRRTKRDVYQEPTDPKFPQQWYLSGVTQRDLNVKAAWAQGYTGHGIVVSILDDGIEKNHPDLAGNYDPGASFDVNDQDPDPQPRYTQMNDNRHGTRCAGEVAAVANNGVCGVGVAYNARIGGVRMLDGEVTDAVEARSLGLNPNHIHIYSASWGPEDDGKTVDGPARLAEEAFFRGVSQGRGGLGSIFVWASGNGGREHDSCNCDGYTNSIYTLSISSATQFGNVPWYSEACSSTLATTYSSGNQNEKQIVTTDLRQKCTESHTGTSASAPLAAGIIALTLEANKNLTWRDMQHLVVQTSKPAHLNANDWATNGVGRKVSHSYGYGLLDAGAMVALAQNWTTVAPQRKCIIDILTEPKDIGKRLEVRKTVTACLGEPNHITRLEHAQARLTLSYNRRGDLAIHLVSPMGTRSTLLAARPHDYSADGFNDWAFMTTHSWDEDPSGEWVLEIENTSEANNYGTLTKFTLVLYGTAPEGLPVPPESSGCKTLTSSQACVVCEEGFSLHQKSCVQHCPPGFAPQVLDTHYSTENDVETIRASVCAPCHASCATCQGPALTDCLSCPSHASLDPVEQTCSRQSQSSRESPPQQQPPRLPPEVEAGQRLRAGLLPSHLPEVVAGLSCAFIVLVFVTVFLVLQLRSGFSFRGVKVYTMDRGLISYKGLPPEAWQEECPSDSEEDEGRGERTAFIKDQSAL
# In short: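 Fluorogenic cleavage of BOC-RVRR-AMC (2 microM final, Km ~15 µM) was monitored (ex 340, em 450 nm) at 37C after 15 min RT preincubation of 5 nM furin with compounds in HEPES pH 7.0 buffer with CaCl2 and Triton X-100. Percent inhibition was fitted to a 4-parameter Hill curve.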
Structure (SMILES),Potency [1],Potency [2],outcome [3],Potency [4],Potency [5],Potency [6],Potency [7],Potency (Furin (Homo sapiens))
CC1=C(C(=O)O)N2C(=O)[C@@H](NC(=O)C(N)C3=CCC=CC3)[C@H]2SC1 (stereo partly drawn),inactive,inactive,inactive,inactive,inactive,inactive,inactive,–
CNc1cc(NS(=O)(=O)c2ccc(N)cc2)nc(NC)n1,inactive,inactive,inactive,inactive,inactive,inactive,inactive,–
CC[N+](CC)(CC)CC(=O)Nc1c(C)cccc1C,inactive,inactive,inactive,inactive,inactive,inactive,inactive,–
COc1cc(C(O)CO)ccc1O (stereo not drawn),inactive,inactive,inactive,inactive,inactive,inactive,inactive,–
Cn1c(=O)[nH]c2ncn(C)c2c1=O,inactive,inactive,inactive,inactive,inactive,inactive,inactive,–
NCC(O)(CS(=O)(=O)O)c1ccc(Cl)cc1 (stereo not drawn),inactive,inactive,inactive,inactive,inactive,inactive,inactive,–
CN1CC(O)C(O)C(O)C1CO (stereo not drawn),inactive,inactive,inactive,inactive,inactive,inactive,inactive,–
NC1(C(=O)O)CC1,inactive,inactive,inactive,inactive,inactive,inactive,inactive,–
CC(=O)NNC(=O)N1Cc2ccccc2Oc2ccc(Cl)cc21,inactive,inactive,inactive,inactive,inactive,inactive,inactive,–
NC1CCN(O)C1=O (stereo not drawn),inactive,inactive,inactive,inactive,inactive,inactive,inactive,–
CC(C)C[C@H](NC(=O)[C@H](O)[C@H](N)Cc1ccccc1)C(=O)O,inactive,inactive,inactive,inactive,inactive,inactive,inactive,–
NC(N)=[N+]1CCc2ccccc2C1,inactive,inactive,inactive,inactive,inactive,inactive,inactive,–
CCCCCCCCCCCCCCSCC(=O)O,inactive,inactive,inactive,inactive,inactive,inactive,11.9 µM (active),–
C=C1C[C@@]23CC[C@H]4[C@@](C)(CCC[C@@]4(C)C(=O)OC4OC(CO)C(O)C(O)C4O)[C@@H]2CC[C@]1(OC1OC(CO)C(O)C(O)C1OC1OC(CO)C(O)C(O)C1O)C3 (stereo partly drawn),inactive,inactive,inactive,inactive,inactive,inactive,inactive,–
O=C(O)/C=C/c1cnc[nH]1,inactive,inactive,inactive,inactive,inactive,inactive,inactive,–
C=CC[C@H](N)C(=O)O,inactive,inactive,inactive,inactive,inactive,inactive,inactive,–
N=C(N)c1ccccc1,inactive,inactive,inactive,inactive,inactive,inactive,inactive,–
N[C@H](C(=O)O)[C@H](O)C(=O)O,inactive,inactive,inactive,inactive,inactive,inactive,inactive,–
COC1(C2=NCCN2)COc2ccccc2O1 (stereo not drawn),inactive,inactive,inactive,inactive,inactive,inactive,inactive,–
CCCCCCCCCC[Si](C)(C)CCC(=O)NC(Cc1ccc(C)cc1)c1ccccc1 (stereo not drawn),inactive,inactive,inactive,inactive,inactive,inactive,inactive,–

Structure (SMILES),Potency [1],Potency [2],outcome [3],Potency [4],Potency [5],Potency [6],Potency [7],Potency (Furin (Homo sapiens))
COCc1nc2c([nH]1)c(=O)n(C)c(=O)n2CC(C)C,inactive,inactive,inactive,inactive,inactive,inactive,inactive,–
CC(=O)O[C@H]1Cc2ccccc2N(C(N)=O)c2ccccc21,inactive,inactive,inactive,inactive,inactive,inactive,inactive,–
CO/N=C(\C(=O)N[C@@H]1C(=O)N2C(C(=O)O)=C(CSc3nc(=O)c(O)nn3C)CSC12)c1csc(N)n1 (stereo partly drawn),inactive,inactive,inactive,inactive,inactive,inactive,inactive,–
C#CCn1c(=O)c2c(ncn2C)n(C)c1=O,inactive,inactive,inactive,inactive,inactive,inactive,inactive,–
CCCCCCCCCCCCCCC[C@H](O)[C@H](N)CO,inactive,inactive,inactive,inactive,inactive,inactive,inactive,–
O=C(O)c1cc2cc(F)ccc2[nH]1,inactive,inactive,inactive,inactive,inactive,56.2 µM (active),26.7 µM (active),–
C=CCNc1ncnc2ccc(Br)cc12,inactive,inactive,inactive,inactive,inactive,inactive,inactive,–
O=C(O)C1=CCCN(CCON=C(c2ccccc2)c2ccccc2)C1,inactive,inactive,inactive,inactive,inactive,inactive,inactive,–
Cc1cc(Cn2cnc3c2C[C@@H](C(=O)O)N(C(=O)C(c2ccccc2)c2ccccc2)C3)ccc1N,inactive,inactive,inactive,inactive,inactive,inactive,inactive,–
Nc1ncnc2c1nc(Br)n2C1OC2COP(=O)(O)O[C@@H]2C1O (stereo partly drawn),inactive,inactive,inactive,inactive,inactive,inactive,inactive,–
N[C@H](C(=O)O)c1cc(O)cc(O)c1,inactive,inactive,inactive,inactive,inactive,inactive,inactive,–
N[C@@H](CS(=O)O)C(=O)O,inactive,inactive,inactive,inactive,inactive,inactive,inactive,–
O=C(c1ccc2c(c1)OCCO2)N1CCCCC1,inactive,inactive,inactive,inactive,inactive,inactive,inactive,–
N[C@H](C(=O)O)[C@H]1C[C@@H]1C(=O)O,inactive,inactive,inactive,inactive,inactive,inactive,inactive,–
NC(=O)CC[C@H](N)C(=O)O,inactive,inactive,inactive,inactive,inactive,inactive,inactive,–
CCCCS(=N)(=O)CC[C@H](N)C(=O)O (stereo partly drawn),inactive,inactive,inactive,inactive,inactive,inactive,inactive,–
CCCCCCN(CCCCCC)C(=O)Cc1c(-c2ccc(F)cc2)[nH]c2ccccc12,inactive,inactive,inactive,inactive,inactive,79.4 µM (active),21.2 µM (active),–
CC(/C=C/c1cccc(Oc2ccc(F)cc2)c1)N(O)C(N)=O (stereo not drawn),inactive,inactive,inactive,inactive,inactive,inactive,inactive,–
S=C(S)N1CCCC1,7.94 µM (active),inactive,inactive,inactive,inactive,20 µM (active),inactive,–
C=CCN1CCc2cc(O)c(O)cc2C(c2ccccc2)C1 (stereo not drawn),inactive,inactive,inactive,inactive,inactive,35.5 µM (active),inactive,–

Structure (SMILES),Potency [1],Potency [2],outcome [3],Potency [4],Potency [5],Potency [6],Potency [7],Potency (Furin (Homo sapiens))
OC[C@H]1NC[C@@H](O)[C@@H]1O,inactive,inactive,inactive,inactive,inactive,inactive,inactive,–
[Li+],inactive,inactive,inactive,inactive,inactive,inactive,inactive,–
CCCCOc1cc(CC2CNC(=O)N2)ccc1OC (stereo not drawn),inactive,inactive,inactive,inactive,inactive,inactive,inactive,–
O=C(O)C1CN(CCCP(=O)(O)O)CCN1 (stereo not drawn),inactive,inactive,inactive,inactive,inactive,inactive,inactive,–
O=C(O)C1CCCNC1 (stereo not drawn),inactive,inactive,inactive,inactive,inactive,inactive,inactive,–
O=C(O)c1cccnc1C(=O)O,inactive,inactive,inactive,16.5 µM (active),inactive,inactive,inactive,–
CCC(=O)N1CCN(C(=O)c2ccccc2)CC1,inactive,inactive,inactive,inactive,inactive,inactive,inactive,–
C=CC1(C)CC(=O)C2(O)C(C)(O1)C(OC(C)=O)C(O)C1C(C)(C)CCC(O)C12C (stereo not drawn),inactive,inactive,inactive,inactive,21.2 µM (active),inactive,inactive,–
COC(=O)[C@H](NC(=O)c1cc(-c2ccccc2)nc2ccccc12)c1ccccc1,inactive,inactive,inactive,inactive,inactive,56.2 µM (active),23.8 µM (active),–
C=C1C[C@@]23CC[C@H]4[C@@](C)(CCC[C@@]4(C)C(=O)O)[C@@H]2CC[C@]1(O)C3,inactive,inactive,inactive,inactive,inactive,inactive,inactive,–
N=S(=O)(O)Cc1noc2ccccc12,inactive,inactive,inactive,inactive,inactive,inactive,inactive,–
Oc1ccc(Cn2cc[nH]c2=S)cc1,inactive,inactive,inactive,inactive,inactive,50.1 µM (active),inactive,–
Oc1cc2c(cc1O)C(c1ccccc1)CNCC2 (stereo not drawn),inactive,inactive,inactive,inactive,inactive,44.7 µM (active),inactive,–
C[C@]12C=CC(=O)C=C1CC[C@@H]1C2=CC[C@]2(C)[C@@H](C(=O)CN3CCN(c4cc(N5CCCC5)nc(N5CCCC5)n4)CC3)CC[C@@H]12,inactive,inactive,inactive,inactive,inactive,–,inactive,–
c1ccc(C(NCCNC(c2ccccc2)c2ccccc2)c2ccccc2)cc1,inactive,inactive,inactive,inactive,–,inactive,inactive,–
CC(=O)N[C@@H](Cc1c[nH]c2ccccc12)C(=O)OCc1cc(C(F)(F)F)cc(C(F)(F)F)c1,inactive,inactive,inactive,inactive,inactive,inactive,inactive,–
Cn1c(=O)c2[nH]c(C3CCCC3)nc2n(C)c1=O,inactive,inactive,inactive,inactive,–,inactive,inactive,–
O=C(O)c1ccccc1Nc1cccc(OCc2ccc3ccccc3n2)c1,inactive,inactive,inactive,inactive,inactive,–,29.9 µM (active),inactive
CCCCCC(O)CCCC(=O)O (stereo not drawn),inactive,inactive,inactive,inactive,–,inactive,–,–

# From PubChem BioAssay (NCATS)
